{"source": "ChEMBL document CHEMBL4513216", "about": "“Probing the Open Global Health Chemical Diversity Library for Multistage-Active Starting Points for Next-Generation Antimalarials” (ACS Infect Dis, 2020)", "note": "The campaign covered roughly 65,000 compounds. About 2,100 (3.2%) showed an effect of 50% or more. The median lay at about -52%. The sample as a whole holds a higher share of strong results than the screen did."}
{"system": "Plasmodium falciparum", "assay": "Screen against P. falciparum Asexual Blood Stage (ABS), at 5uM", "assay_type": "functional, Dd2", "details": "tested at 5 uM", "units": {"INHIBITION": "%"}}
{"molecule": "Cc1cc(C)c(CNCC(O)c2ccc(F)c(F)c2)c(C)c1", "note": "(stereo not drawn)", "INHIBITION": 93}
{"molecule": "O=c1[nH]c(NC2CCCC2)nc2nccc(-c3ccco3)c12", "INHIBITION": 72.4}
{"molecule": "CN(Cc1ccccn1)C1CCC[C@@H]2CN(CC3CC3)C[C@H]12", "note": "(stereo partly drawn)", "INHIBITION": 69.5}
{"molecule": "Cc1noc(C)c1CN1CC[C@H]2OCC[C@@]2(C(=O)N2CCCC2)C1", "INHIBITION": -28.8}
{"molecule": "CO[C@@H]1CCN(S(=O)(=O)c2cccnc2)[C@@H]2CN(CC3CC3)C[C@@H]21", "INHIBITION": -23.6}
{"molecule": "c1cnc(N2CCOCC3(CNCCO3)C2)nc1", "note": "(stereo not drawn)", "INHIBITION": -4.23}
{"molecule": "OCCCN(CCc1cccc(F)c1)C1CC1", "INHIBITION": -63.8}
{"molecule": "Cc1nn(-c2ccccn2)c2c1C(c1cnn(C)c1)SCC(=O)N2", "note": "(stereo not drawn)", "INHIBITION": -90.8}
{"molecule": "COc1ccnc(CN2CCCC(CCc3ccc(F)cc3)C2)c1OC", "note": "(stereo not drawn)", "INHIBITION": 88.9}
{"molecule": "CCC(CC)NCC(C)Oc1cccnc1", "note": "(stereo not drawn)", "INHIBITION": -116}
{"molecule": "CCS(=O)(=O)N1CCN(C)c2ncccc2C1", "INHIBITION": -45.7}
{"molecule": "Cc1cnn(CC(C)NCCc2cccs2)c1", "note": "(stereo not drawn)", "INHIBITION": -30.1}
{"molecule": "Cc1ccnc(NC(=O)c2[nH]nc(C(C)C)c2Br)c1", "INHIBITION": 73.7}
{"molecule": "CCS(=O)(=O)N1CC[C@H](OC)[C@H]2CN(Cc3ccncc3)C[C@H]21", "INHIBITION": -64.4}
{"molecule": "O=C(N1CCCC1)C1(Cc2ccc(-c3cccs3)cc2)CCNC1", "note": "(stereo not drawn)", "INHIBITION": 84.5}
{"molecule": "COc1cc(C2SCC(=O)Nc3[nH]ncc32)cc2c1OCO2", "note": "(stereo not drawn)", "INHIBITION": -86.5}
{"molecule": "NCC1[C@H]2CN(Cc3cccc(Cl)c3)C[C@@H]12", "note": "(stereo partly drawn)", "INHIBITION": 83.8}
{"molecule": "CCOC[C@H]1CC[C@H]2[C@H](CCN2Cc2c(C)noc2C)O1", "INHIBITION": -13.8}
{"molecule": "Cc1cccc(C)c1Nc1noc2c1CN(C(=O)c1c[nH]nc1C)CC2", "INHIBITION": 93}
{"molecule": "COCCN1CCC2(CC1)CC(NCc1ccc(C)s1)c1ccccc12", "note": "(stereo not drawn)", "INHIBITION": 77.2}
{"molecule": "CC(=O)N1CC2(CCNCC2)c2cc(C)ccc21", "INHIBITION": 1.98}
{"molecule": "Clc1ccccc1CCN1CCN(c2ccc3nncn3n2)CC1", "INHIBITION": 74.9}
{"molecule": "FC1(F)CCN(Cc2cccnc2)CC12CCN(c1ccccc1)C2", "note": "(stereo not drawn)", "INHIBITION": 85.3}
{"molecule": "Cc1cc(S(=O)(=O)NCC2CNCCOC2)c(C)cc1Cl", "note": "(stereo not drawn)", "INHIBITION": 75.4}
{"molecule": "Cc1cc(Cl)ccc1S(=O)(=O)NCC(C)N1CCN(C)CC1", "note": "(stereo not drawn)", "INHIBITION": 74.3}
{"molecule": "Cc1noc(C)c1C(=O)N1CCOC2(COCCN(C(C)C)C2)C1", "note": "(stereo not drawn)", "INHIBITION": -57.3}
{"molecule": "CNC(=O)CN1C(=O)CCC12CCCN(Cc1ccccn1)C2", "note": "(stereo not drawn)", "INHIBITION": -14.2}
{"molecule": "CS(=O)(=O)N1CCC(Nc2ccc(C#N)c(C(F)(F)F)c2)CC1", "INHIBITION": -14.2}
{"molecule": "CS(=O)(=O)N1CCO[C@@H]2CN(Cc3ccncc3)C[C@@H]2C1", "INHIBITION": -25.9}
{"molecule": "Cc1nc(NCC2CC2)nc2c1COCC21CCN(C)C1", "note": "(stereo not drawn)", "INHIBITION": -73.6}
{"molecule": "Cc1cnn(CC2CCN(CC(O)c3ccccc3Cl)CC2)c1", "note": "(stereo not drawn)", "INHIBITION": 78}
{"molecule": "Cc1ccc(C2(CN3CCN(Cc4cncn4C)CC3)CC2)cc1", "INHIBITION": 73.2}
{"molecule": "CC1COC2(CCN(C(=O)c3ncoc3C(C)C)CC2)O1", "note": "(stereo not drawn)", "INHIBITION": -69.9}
{"molecule": "Cc1ccc(C(=O)N2C[C@H](N3CCOCC3)[C@@H]3OCCC[C@@H]32)cn1", "INHIBITION": -62.2}
{"molecule": "Cc1cccc(S(=O)(=O)NCC(C)N2CCN(C)CC2)c1Cl", "note": "(stereo not drawn)", "INHIBITION": 81.5}
{"molecule": "COc1ccccc1CC(C)N(C)CCS(C)(=O)=O", "note": "(stereo not drawn)", "INHIBITION": 1.1}
{"molecule": "CC(=O)N1CCN(Cc2ccncc2)CC2(CC(=O)N(C)C2)C1", "note": "(stereo not drawn)", "INHIBITION": -18.8}
{"molecule": "NC(=O)CN1CCCN(C(=O)COc2cccc(F)c2)CC1", "INHIBITION": -58.7}
{"molecule": "c1ccc(CN2CCCC[C@H]3CN(c4ncccn4)C[C@H]32)cc1", "INHIBITION": 3.59}
{"molecule": "c1ccc(CN2CCC3(CC2)CCN(Cc2cccs2)C3)nc1", "INHIBITION": 54.8}
{"molecule": "CC(Cc1cccc(Cl)c1)NC(=O)NCc1ncnn1C", "note": "(stereo not drawn)", "INHIBITION": -104}
{"molecule": "Cc1cccc(CN2CC[C@H]3[C@H]2CCN3Cc2cnn(C)c2)n1", "INHIBITION": -127}
{"molecule": "CC(Cn1cccn1)NCC(=O)NC1CCOCC1", "note": "(stereo not drawn)", "INHIBITION": -32.4}
{"molecule": "C=Cc1cccc(CN2C[C@@H](CN(C)CC)[C@@H](CO)C2)c1", "INHIBITION": 87.6}
{"molecule": "COc1ccc(CCN)cc1-c1ccc(S(C)(=O)=O)cc1", "INHIBITION": 21.8}
{"molecule": "CC(C)(C)c1nc(CNC2CCCN(c3cccnn3)C2)no1", "note": "(stereo not drawn)", "INHIBITION": 83}
{"molecule": "c1ccc(CN2CCOCC3(CCN(C4CCOCC4)C3)C2)cc1", "note": "(stereo not drawn)", "INHIBITION": 82.2}
{"molecule": "CO[C@@H]1CC[C@H]2[C@H]1OCCN2CC1CC1", "INHIBITION": -30.3}
{"molecule": "COc1ccc2c(c1)c(C(=O)Nc1nnn[nH]1)cn2C(C)C", "INHIBITION": -11.6}
{"molecule": "CNC(=O)CN1CC[C@H]2CN(C(=O)c3ccc(C)nc3)C[C@H]2C1", "INHIBITION": -17.9}
{"molecule": "CC1=NOC2(CCN(Cc3c[nH]c4ccccc34)CC2)C1", "INHIBITION": -17.9}
{"molecule": "Cc1cnn(CCNCC(O)c2ccc(C(F)(F)F)cc2)c1", "note": "(stereo not drawn)", "INHIBITION": 72.6}
{"molecule": "CCC(NCc1ccccc1C)c1ccccc1OCC(=O)NC", "note": "(stereo not drawn)", "INHIBITION": 80}
{"molecule": "NC(=O)c1ccc(N2CCCCC2)c(NC(=O)c2ccc(Br)cc2)c1", "INHIBITION": 71.3}
{"molecule": "COCCN1CCC2(COCc3cnc(-c4ccccc4)nc32)C1", "note": "(stereo not drawn)", "INHIBITION": 31.2}
{"molecule": "c1ccc(O[C@@H]2CC[C@H]3[C@H]2OCCN3Cc2ccsc2)nc1", "INHIBITION": -77.6}
{"molecule": "Fc1ccc(-c2nccnc2C2CCCNC2)cc1", "note": "(stereo not drawn)", "INHIBITION": 76.6}
{"molecule": "CC(C)(NCc1cccc(O)c1)c1ccc2c(c1)OCO2", "INHIBITION": 88.9}
{"molecule": "c1cnc(N2CC3(CCN(Cc4cccnc4)C3)C2)nc1", "INHIBITION": -85.5}
{"molecule": "c1cnc(Nc2ccc(C3CCCCN3)cn2)cn1", "note": "(stereo not drawn)", "INHIBITION": 13.6}
{"molecule": "COc1ccc(NC(=O)CCN2CC=C(c3cnn(C)c3)CC2)cc1Cl", "INHIBITION": 67.2}
{"molecule": "Cc1cccc(C)c1Nc1noc2c1CN(C(=O)c1ccn(C)n1)CC2", "INHIBITION": 86.6}
{"molecule": "CCN1CCN(c2ccc(NC(=O)CC(C)C)c(C)c2)CC1", "INHIBITION": -6.8}
{"molecule": "Oc1ccc(N2CCN(Cc3ccc(F)cc3Br)CC2)cc1", "INHIBITION": -85.8}
{"molecule": "c1ccc(CO[C@H]2CO[C@@]3(CCN(Cc4ccoc4)C3)C2)nc1", "INHIBITION": 14.1}
{"molecule": "O[C@]12CCNC[C@H]1CN(c1nccc3ccccc13)CC2", "INHIBITION": -5.03}
{"molecule": "O=C(c1ccccc1)N1CCO[C@@H]2CNC[C@@H]21", "INHIBITION": -70.7}
{"molecule": "c1cnc2c(c1)CN(C1CCOC1)CCN2CC1CC1", "note": "(stereo not drawn)", "INHIBITION": -73.8}
